According to PubChem BioAssay AID602400 (Sanford-Burnham Center for Chemical Genomics, 2012):
The source made the active and inactive calls. No rule for the calls is given here.

Test: Bfl-1 counter-screen inhibitors, SAR follow-up, counter-screen for UBC13 polyubiquitination inhibitor project, biochemical, set 4 (AID 602400)
Details: Bfl-1 counterscreen for UBC13 inhibitors

Row | SMILES | IC50
1 | Cc1cc(C)cc(NC(=O)C2CCN(c3ncnc4c3nc3n4CCCCC3)CC2)c1 | 72.9 µM (active)
2 | O=C(NCC1CCN(Cc2cccc(Cl)c2)CC1)C1CCCN(c2ncnc3c2nc2n3CCCC2)C1 (stereo not drawn) | > 100 µM (inactive)
3 | Cc1cccc(NC(=O)C2CCN(c3ncnc4c3nc3n4CCCCC3)CC2)c1C | > 100 µM (inactive)
4 | O=C(NCc1cccc(Cl)c1)C1CCCN(c2ncnc3c2nc2n3CCCCC2)C1 (stereo not drawn) | > 100 µM (inactive)
5 | COc1ccc(Cl)cc1NC(=O)C1CCN(c2ncnc3c2nc2n3CCCCC2)CC1 | > 100 µM (inactive)
6 | O=C(C1CCN(c2ncnc3c2nc2n3CCCCC2)CC1)N1CCN(c2ccccn2)CC1 | > 100 µM (inactive)
7 | CC1CCCCN1C(=O)C1CCN(c2ncnc3c2nc2n3CCCCC2)CC1 (stereo not drawn) | > 100 µM (inactive)
8 | Cc1cc(C)cc(NC(=O)C2CCCN(c3ncnc4c3nc3n4CCCCC3)C2)c1 (stereo not drawn) | > 100 µM (inactive)
9 | O=C(NCc1cccc(Cl)c1)C1CCCN(c2ncnc3c2nc2n3CCCC2)C1 (stereo not drawn) | > 100 µM (inactive)
10 | O=C(NCC1CCN(Cc2cccc(Cl)c2)CC1)[C@@H]1CCCN(c2ncnc3c2nc2n3CCCC2)C1 | > 100 µM (inactive)
11 | Cc1c(Cl)cccc1NC(=O)C1CCN(c2ncnc3c2nc2n3CCCCC2)CC1 | > 100 µM (inactive)
12 | O=C(NCc1ccc(Cl)c(Cl)c1)C1CCCN(c2ncnc3c2nc2n3CCCC2)C1 (stereo not drawn) | > 100 µM (inactive)
13 | O=C(NCCCN1CCN(c2ccc(F)cc2)CC1)C1CCCN(c2ncnc3c2nc2n3CCCCC2)C1 (stereo not drawn) | > 100 µM (inactive)
14 | Cc1ccccc1CN1CCC(CNC(=O)C2CCCN(c3ncnc4c3nc3n4CCCCC3)C2)CC1 (stereo not drawn) | > 100 µM (inactive)
15 | Cc1ccc(C)c(CN2CCC(CNC(=O)C3CCCN(c4ncnc5c4nc4n5CCCCC4)C3)CC2)c1 (stereo not drawn) | > 100 µM (inactive)
16 | O=C(NCC1CCN(Cc2ccc(Cl)cc2)CC1)C1CCCN(c2ncnc3c2nc2n3CCCCC2)C1 (stereo not drawn) | > 100 µM (inactive)
17 | O=C(Nc1cc(F)ccc1F)C1CCN(c2ncnc3c2nc2n3CCCCC2)CC1 | > 100 µM (inactive)
18 | COc1ccc(NC(=O)C2CCN(c3ncnc4c3nc3n4CCCCC3)CC2)cc1Cl | > 100 µM (inactive)
19 | Cc1cccc(NC(=O)C2CCN(c3ncnc4c3nc3n4CCCC3)CC2)c1 | 23 µM (active)

Row | SMILES | IC50
20 | O=C(C1CCN(c2ncnc3c2nc2n3CCCCC2)CC1)N1CCN(c2ccccc2)CC1 | > 100 µM (inactive)
21 | O=C(NCC1CCN(Cc2ccc(Cl)cc2)CC1)C1CCCN(c2ncnc3c2nc2n3CCCC2)C1 (stereo not drawn) | 76.8 µM (active)
22 | Cc1ccc(NC(=O)C2CCN(c3ncnc4c3nc3n4CCCCC3)CC2)c(Cl)c1 | > 100 µM (inactive)
23 | CC1CCCC(C)N1CCCNC(=O)C1CCCN(c2ncnc3c2nc2n3CCCCC2)C1 (stereo not drawn) | > 100 µM (inactive)
24 | Cc1ccc(NC(=O)C2CCCN(c3ncnc4c3nc3n4CCCC3)C2)cc1C (stereo not drawn) | > 100 µM (inactive)
25 | O=C(NCC1CCN(Cc2ccc(F)cc2)CC1)C1CCCN(c2ncnc3c2nc2n3CCCCC2)C1 (stereo not drawn) | > 100 µM (inactive)
26 | Cc1cccc(NC(=O)C2CCCN(c3ncnc4c3nc3n4CCCC3)C2)c1 (stereo not drawn) | > 100 µM (inactive)
27 | CCC1CCCCN1CCCNC(=O)C1CCN(c2ncnc3c2nc2n3CCCCC2)CC1 (stereo not drawn) | > 100 µM (inactive)
28 | O=C(NCC1CCN(Cc2ccc(Cl)c(Cl)c2)CC1)C1CCCN(c2ncnc3c2nc2n3CCCCC2)C1 (stereo not drawn) | > 100 µM (inactive)
29 | O=C(NCC1CCN(Cc2ccccc2Cl)CC1)C1CCCN(c2ncnc3c2nc2n3CCCCC2)C1 (stereo not drawn) | > 100 µM (inactive)
30 | Cc1cccc(NC(=O)C2CCCN(c3ncnc4c3nc3n4CCCCC3)C2)c1 (stereo not drawn) | > 100 µM (inactive)
31 | CCCN1CCN(C(=O)C2CCN(c3ncnc4c3nc3n4CCCCC3)CC2)CC1 | > 100 µM (inactive)
32 | O=C(NCC1CCN(Cc2ccccc2Cl)CC1)C1CCCN(c2ncnc3c2nc2n3CCCC2)C1 (stereo not drawn) | > 100 µM (inactive)
33 | Cc1ccc(NC(=O)C2CCCN(c3ncnc4c3nc3n4CCCC3)C2)cc1F (stereo not drawn) | > 100 µM (inactive)
34 | Cc1cc(C)cc(NC(=O)C2CCN(c3ncnc4c3nc3n4CCCC3)CC2)c1 | 23.9 µM (active)
35 | O=C(Nc1ccc(F)c(Cl)c1)C1CCN(c2ncnc3c2nc2n3CCCCC2)CC1 | > 100 µM (inactive)
36 | O=C(NCC1CCN(Cc2ccccc2F)CC1)C1CCCN(c2ncnc3c2nc2n3CCCCC2)C1 (stereo not drawn) | > 100 µM (inactive)
37 | Cc1cc(C)cc(NC(=O)C2CCCN(c3ncnc4c3nc3n4CCCC3)C2)c1 (stereo not drawn) | > 100 µM (inactive)
38 | O=C(NCc1ccc(Cl)c(Cl)c1)C1CCN(c2ncnc3c2nc2n3CCCCC2)CC1 | > 100 µM (inactive)
